Measured values taken from the supplement of paper PMC12669032.
Values without a mark were called inactive.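 How the source made its calls: active = AUC reduced over 20% with Padj below 0.05 in at least 2 of 3 replicates; inactive = otherwise.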

How the values were obtained:
Roseburia intestinalis = test: growth AUC relative to DMSO control (median of replicates) (fraction); higher = more growth (less inhibition), active = hit call of the paper; conditions: 20 µM; 24 h
In short: (§1)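 Area under the growth curve was normalised to the plate median of solvent-only wells, or to row and column medians on the industrial chemical plate. Growth curves came from anaerobic gut bacterial monocultures in mGAM at 37 °C, seeded at OD600 0.05 with 20 µM compound (1% DMSO), and read at OD600 hourly for 24 h with the minimum OD set to 0. The value is the median of three biological replicates grown on separate days.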

Streptococcus salivarius = test: as above; conditions: 20 µM; 24 h
In short: as §1

SMILES | growth AUC (Roseburia intestinalis) | growth AUC (Streptococcus salivarius)
CNc1nc(NC(C)C)nc(SC)n1 | 0.995 | 0.975
CCNc1nc(NC(C)(C)C)[nH]c(=O)n1 | 1.03 | 1.03
NS(=O)(=O)[O-].[NH4+] | 1.06 | 1.01
CNC(=O)Nc1nc2ccccc2s1 | 0.983 | 0.965
CCc1nc2ncnn2c(N)c1CCCCCC(=O)O.Cl | 0.955 | 1.02
COC(=O)c1ccccc1S(=O)(=O)NC(=O)Nc1nc(OC(F)F)cc(OC(F)F)n1 | 1.01 | 0.994
N[C@@H](Cc1cc(I)c(Oc2cc(I)c(O)c(I)c2)c(I)c1)C(=O)O | 0.798 | 0.923
CCOCN(C(=O)C(=O)O)c1c(C)cccc1CC | 0.996 | 1.04
CC(C)(CO)C(O)(CCc1ccc(Cl)cc1)Cn1cncn1 (centres undefined) | 0.935 | 0.987
[O-][n+]1nc(-n2ccnc2)nc2ccc(Cl)cc21 | 0.984 | 1
CC(Oc1ccc(Cl)cc1Cl)C(=O)NC(C)(C#N)C(C)C (centres undefined) | 0.968 | 0.918
O=C(O)COc1ccc(Cl)c2cccnc12 | 0.963 | 1.05
COC(=O)C(Cl)Cc1ccc(Cl)cc1 (centres undefined) | 0.965 | 0.93
CCc1cccc(C)c1N(C(=O)CS(=O)(=O)[O-])C(C)COC.[Na+] (centres undefined) | 0.925 | 0.878
CN(C)C(=O)SCCCCOc1ccccc1 | 0.998 | 0.99
CCCCOCCOC(=O)COc1nc(Cl)c(Cl)cc1Cl | 0.995 | 0.998
CCC/C(=N\OCC(C)Oc1ccc(Cl)cc1)C1=C(O)CC(C2CCCSC2)CC1=O (centres undefined) | 1.02 | 0.94
CC(C)c1cc(Oc2ccccc2)cc(C(C)C)c1NC(=S)NC(C)(C)C | 0.926 | 0.992
O=c1cccc2n1CCn1c-2cccc1=O | 0.991 | 1.02

SMILES | growth AUC (Roseburia intestinalis) | growth AUC (Streptococcus salivarius)
COc1cc(OC)c(Cl)cc1N | 1.06 | 1.06
COC1CCC2(CC1)NC(=O)C(c1cc(C)ccc1C)=C2OC1OC(CO)C(O)C(O)C1O (centres undefined) | 1 | 1.01
O=C(O)Cc1c(Cl)ccc(Cl)c1Cl | 0.979 | 1.01
CCCCCCCC/C=C\CCCCCCCCCCCCC | 1.07 | 1.03
CCSC(=O)N(CC(C)C)CC(C)C | 1.01 | 0.997
CC(C)(SC(=O)N1CCCCC1)c1ccccc1 | 1.05 | 0.98
CCOC(=O)[C@@H](C)Oc1ccc(Oc2nc3ccc(Cl)cc3o2)cc1 | 0.975 | 1.05
Cc1cccc(C)c1O | 0.942 | 0.968
Oc1ccccc1 | 1.04 | 0.987
CCOC(=O)c1nc(C(Cl)(Cl)Cl)n(-c2ccc(Cl)cc2Cl)n1 | 0.949 | 0.992
CCCCC(CC)COC(=O)COc1cc(Cl)c(Cl)cc1Cl (centres undefined) | 0.966 | 1
COc1ccc(Oc2ccc(NC(=O)N(C)C)cc2)cc1 | 0.99 | 0.988
CCc1cc(C(=O)O)cc(CC)c1C1C(=O)N2CCOCCN2C1=O | 0.952 | 1
CCCCCCCCOC(=O)COc1cc(Cl)c(Cl)cc1Cl | 0.953 | 0.875
Cn1cc(C(=O)Nc2ccc(F)cc2-c2ccc(Cl)c(Cl)c2)c(C(F)F)n1 | 0.989 | 0.897
Cn1cc(C(=O)Nc2ccccc2-c2cc(F)c(F)c(F)c2)c(C(F)F)n1 | 0.997 | 0.966
CCOc1ccc2c(c1)C(C)=CC(C)(C)N2 | 1.04 | 1.06
Cc1cc(CC(C)CC(C)(C)C)n(O)c(=O)c1.NCCO (centres undefined) | 0.995 | 1.02
